The text below walks through data of PubChem BioAssay (NCATS).

Where “and” joins values, the source holds several entries; their conditions need not be identical. Identical values can stand only once. Results filed as inconclusive are left out. A number with no mark means an inactive call. Calls of active or inactive are those of the source. Calls follow the shape of the full dose curve.

Test [1] concerns the target Bile acid receptor (Homo sapiens) (UniProt Q96RI1). The test can be described thus: qHTS assay for small molecule agonists of farnesoid X receptor signaling (AID 588527).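 Also: series mostly up to about 77 µM; 0% = vehicle basal and 100% = reference agonist.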 To be noted: HEK293T FXR-UAS-bla, beta-lactamase ratio, 16 h; activation: stronger effect = higher value. The method in brief: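 FXR-UAS-bla HEK293T, 10% dialyzed FBS; cpds up to 92 uM titration, 16 h 37 C; CCF4 dye 2 h RT; fluorescence. Normalized to chenodeoxycholic acid 100 uM (100%) and DMSO (0%); Hill fit gives EC50, efficacy.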
For orientation: qHTS replaces the single test concentration by a dilution series.

Test [2] addresses Peroxisome proliferator-activated receptor delta (Homo sapiens) (UniProt Q03181). The test can be described thus: qHTS assay for small molecule agonists of peroxisome proliferator-activated receptor delta signaling (AID 588534).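 Also: 0% = DMSO basal wells and 100% = positive control agonist at 10 µM.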 The method in brief:
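Agonist-mode beta-lactamase reporter readout (CCF4 dye, 2 h at RT) after 18 h at 37 °C exposure to a titration; Hill-equation fitting gave EC50 and maximal response.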

Sequence of Peroxisome proliferator-activated receptor delta (Homo sapiens) (Q03181 whole entry, looked up): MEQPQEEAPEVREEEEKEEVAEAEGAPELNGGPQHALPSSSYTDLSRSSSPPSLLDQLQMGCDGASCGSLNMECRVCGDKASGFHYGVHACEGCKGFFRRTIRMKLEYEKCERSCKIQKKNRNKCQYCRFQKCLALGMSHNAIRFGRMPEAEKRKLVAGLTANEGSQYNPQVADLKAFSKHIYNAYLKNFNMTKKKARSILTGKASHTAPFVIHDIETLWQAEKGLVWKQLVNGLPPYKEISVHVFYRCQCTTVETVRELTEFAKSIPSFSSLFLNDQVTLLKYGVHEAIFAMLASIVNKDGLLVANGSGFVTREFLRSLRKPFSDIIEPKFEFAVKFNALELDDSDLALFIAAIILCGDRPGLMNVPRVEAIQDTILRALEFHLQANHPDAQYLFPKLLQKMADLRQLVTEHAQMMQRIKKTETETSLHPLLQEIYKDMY
Sequence of Bile acid receptor (Homo sapiens) (Q96RI1 whole entry, looked up): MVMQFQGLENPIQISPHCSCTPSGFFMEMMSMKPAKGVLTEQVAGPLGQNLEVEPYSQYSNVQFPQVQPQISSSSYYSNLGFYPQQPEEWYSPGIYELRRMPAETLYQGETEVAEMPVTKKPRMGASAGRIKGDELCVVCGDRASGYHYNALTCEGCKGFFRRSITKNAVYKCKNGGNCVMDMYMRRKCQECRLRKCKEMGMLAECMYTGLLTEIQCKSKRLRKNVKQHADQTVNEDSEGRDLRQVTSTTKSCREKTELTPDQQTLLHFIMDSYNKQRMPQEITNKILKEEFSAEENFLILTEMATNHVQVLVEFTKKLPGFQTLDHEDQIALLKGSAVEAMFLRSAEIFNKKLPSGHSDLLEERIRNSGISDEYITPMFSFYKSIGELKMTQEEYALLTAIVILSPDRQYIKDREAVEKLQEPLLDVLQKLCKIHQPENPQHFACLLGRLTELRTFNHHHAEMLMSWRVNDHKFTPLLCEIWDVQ

As for `CCCCCCCCCCCCCCCCN(C)C`, the activation in test [1] is 3.83%. Also, the outcome in test [2] was inactive.
With `C=C1C[C@]23C[C@@]1(O)CC[C@H]2[C@@]12C=C[C@H](O)[C@@](C)(C(=O)O1)[C@H]2[C@@H]3C(=O)O`, the activation in test [1] was 0.442%. Besides, the result in test [2] was inactive.
The matching figures for `O=C(O)c1cccc(C(=O)O)c1`: -0.333% and “inactive”.
The like results for `Nc1cc(Cl)nc(C(=O)O)c1Cl` were, in that order, -2.93% and “inactive”.
The matching figures for `Cl[Si](Cl)(c1ccccc1)c1ccccc1`: 3.41% and “inactive”.
For the compound `BrC/C=C/CBr`, the activation in test [1] was 1.2%. Moreover, the result in test [2] was inactive.
As for `Cc1ccc2oc(=O)ccc2c1`, the activation in test [1] is 0.64% and 1.95%. In test [2], the outcome was inactive.
As to `CC(C)=CCC/C(C)=C\CO`, the activation in test [1] was -0.74%. Also, the compound was called inactive in test [2].
On to `CCOCCOCC`, for which the activation in test [1] is -1.11%. Also, the result in test [2] was inactive.
On to `CC(=C/C=C/C(C)=C/C=C/C=C(C)/C=C/C=C(C)/C=C/C(=O)O)/C=C/C(=O)O`, for which, in test [1], the activation is -1.08%. For the same compound, in test [2], the compound was classed as inactive.
Regarding `Cc1c(C(=O)O)cccc1[N+](=O)[O-]`, the activation in test [1] was -2.92%. For the same compound, the compound was classed as inactive in test [2].
`CCc1ccccc1O`: the activation in test [1] is -1.44%. Further, in test [2], the call was inactive.
For the compound `CO[Si](CCCOCC1CO1)(OC)OC` (stereo unspecified), the activation in test [1] is -0.427%. Further, the result in test [2] was inactive.
Turning to `CCCCC/C=C\C/C=C\CCCCCCCC(=O)O`, the activation in test [1] was -2.08% and -1.01%. In addition, the outcome in test [2] was inactive.
As to `C=C(C)C(=O)OCCCCCCCCCCCCCCCC`, the activation in test [1] is -3.87%. The compound was called inactive in test [2].
On to `C=Cc1ccc(C=C)cc1`, for which, in test [1], the activation was -3.75%. In addition, the compound was called inactive in test [2].
For the compound `Cc1ccccc1C(N)=O`, in test [1], the activation was 2.86%. In test [2], the call was inactive.
Consider `NC(=O)Cc1cccc2ccccc12`, for which, in test [1], the activation was 0.544%. Moreover, the outcome in test [2] was inactive.
Take `CCCCCCCC/C=C\CCCCCCCC(=O)O`: in test [1], the activation is -0.994% and -1.49%. In addition, the compound was classed as inactive in test [2].
On to `C#CCOC(=O)[C@@H](C)Oc1ccc(Oc2ncc(Cl)cc2F)cc1`, for which, in test [1], the activation is -1.83%. Besides, the compound was classed as inactive in test [2].
On to `CC(C)(C)c1n[nH]c(=O)n(N)c1=O`, for which the activation in test [1] was 2.05%. Also, in test [2], the result was inactive.
Take `IC(I)I`: in test [1], the activation is 0.284% and 0.834%. For the same compound, the result in test [2] was inactive.
Regarding `CCCCCCCC/C=C\CCCCCCCC(=O)N(CCO)CCO`, in test [1], the activation was 0.527%. Also, the result in test [2] was inactive.
The like results for `CC1(C)CC(NCCCCCCNC2CC(C)(C)NC(C)(C)C2)CC(C)(C)N1` were, in that order, 5.33% and “inactive”.
Take `CCC(C)(C)C(=O)O`: the activation in test [1] is 0.339%. Further, the compound was classed as inactive in test [2].
For the compound `Cc1c(N)cccc1Cl`, the activation in test [1] is -0.769%. The compound was classed as inactive in test [2].
The matching figures for `CCC/C(=N\OCC)C1=C(O)CC(O)(CC(C)S(=O)(=O)CC)CC1=O` (stereo unspecified): 0.69% and “inactive”.
As for `CCOCCOCCOC(C)=O`, the activation in test [1] was -3.45%. For the same compound, the result in test [2] was inactive.
As for `COc1nc(C)nc(NC(=O)NS(=O)(=O)c2ccccc2OCCCl)n1`, the activation in test [1] was -2.13%. The result in test [2] was inactive.
As to `Nc1cccc([N+](=O)[O-])c1`, the activation in test [1] is -0.749%. The outcome in test [2] was inactive.
Take `Oc1c(Cl)cc(Cl)c(Cl)c1Cl`: the activation in test [1] was -1.79% and -2.07%. Moreover, in test [2], the result was inactive.
For the compound `O=C(O)CN(CCCN(CC(=O)O)CC(=O)O)CC(=O)O`, in test [1], the activation is 8.42%. Further, the call in test [2] was inactive.
Turning to `Cc1cccc([N+](=O)[O-])c1C(=O)O`, the activation in test [1] is -1.22%. Further, the compound was classed as inactive in test [2].
Turning to `CC(=O)CC(C)C`, the activation in test [1] is -0.151%. Besides, the result in test [2] was inactive.
Turning to `CCC(C)=O`, the activation in test [1] is -0.657%. Moreover, the compound was called inactive in test [2].
As for `OCC(O)CO`, in test [1], the activation is -1.04% and -2.12%. The compound was called inactive in test [2].
On to `CCOc1ccc(NC(=O)OC(C)C)cc1OCC`, for which the activation in test [1] was -1.45%. Besides, the result in test [2] was inactive.
For the compound `CCCCCCCCCCCCCCN`, the activation in test [1] is 2.17%. In test [2], the outcome was inactive.
On to `O=CNc1ccccc1`, for which the activation in test [1] was -1.29%. Also, the result in test [2] was inactive.
Take `Oc1cccc(Nc2ccccc2)c1`: the activation in test [1] is 0.64%. For the same compound, the compound was classed as inactive in test [2].
In the case of `O=C(O)c1c(Cl)cccc1Cl`, the activation in test [1] was 2.87%. Also, the outcome in test [2] was inactive.
Take `CCCCCCC(O)CCCCCCCCCCC(=O)O` (stereo unspecified): the activation in test [1] is 3.12%. Moreover, in test [2], the compound was classed as inactive.
Take `C=Cc1ccc(P(c2ccccc2)c2ccccc2)cc1`: the activation in test [1] was -1.25%. Moreover, the call in test [2] was inactive.
With `Clc1ccccn1`, in test [1], the activation was -2.48%. Further, in test [2], the outcome was inactive.
As for `CCCCCC/C(C=O)=C\c1ccccc1`, the activation in test [1] was -2.14%. The call in test [2] was inactive.
For the compound `COC(=O)C1CCC(C(=O)OC)CC1` (stereo unspecified), the activation in test [1] was -4.06%. Moreover, in test [2], the outcome was inactive.
Consider `CC(O)CO` (stereo unspecified), for which the activation in test [1] was 1.32% and -0.791%. Also, the call in test [2] was inactive.
In the case of `N#Cc1ccccc1`, in test [1], the activation was -3.25%. Besides, in test [2], the call was inactive.
